Source: PubChem BioAssay
RORgamma inh – ROR gamma (mouse) transcription inhibition; P51450; Drosophila S2 Gal4-RORgamma UAS-luciferase reporter, 20 h; Potency, µM (titrated, usually from 53.6 µM), for the others: at the highest dose activity change, negative = inhibition, actives largely listed as inhibitors; 310,000 compounds, 5.4% hits; AID 2551; further: potency means the concentration at half of the fitted maximal effect; nearly all actives have a fitted effect of over 60% in size
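Read-out: Photinus luciferase luminescence; inhibitors lower reporter signal. Insect Schneider cells with Gal4-ROR gamma fusion under metallothionein promoter, UAS reporter; 700 uM final copper sulfate induction, 20 hr, ambient temperature.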
TSHR antag – human thyrotropin receptor antagonism; AID 504810; TSHR-expressing cells, TSH-stimulated cAMP HTRF, 2 h; hits give low values; 330,000 compounds, 0.2% hits; activity change, negative = inhibition, % at 11.5 µM;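 active means activity change below a set negative limit, meaning inhibition stronger than a set level, cut at about -70% in these data; inconclusive means activity change between two set negative limits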
Target sequence (P16473 whole entry, looked up): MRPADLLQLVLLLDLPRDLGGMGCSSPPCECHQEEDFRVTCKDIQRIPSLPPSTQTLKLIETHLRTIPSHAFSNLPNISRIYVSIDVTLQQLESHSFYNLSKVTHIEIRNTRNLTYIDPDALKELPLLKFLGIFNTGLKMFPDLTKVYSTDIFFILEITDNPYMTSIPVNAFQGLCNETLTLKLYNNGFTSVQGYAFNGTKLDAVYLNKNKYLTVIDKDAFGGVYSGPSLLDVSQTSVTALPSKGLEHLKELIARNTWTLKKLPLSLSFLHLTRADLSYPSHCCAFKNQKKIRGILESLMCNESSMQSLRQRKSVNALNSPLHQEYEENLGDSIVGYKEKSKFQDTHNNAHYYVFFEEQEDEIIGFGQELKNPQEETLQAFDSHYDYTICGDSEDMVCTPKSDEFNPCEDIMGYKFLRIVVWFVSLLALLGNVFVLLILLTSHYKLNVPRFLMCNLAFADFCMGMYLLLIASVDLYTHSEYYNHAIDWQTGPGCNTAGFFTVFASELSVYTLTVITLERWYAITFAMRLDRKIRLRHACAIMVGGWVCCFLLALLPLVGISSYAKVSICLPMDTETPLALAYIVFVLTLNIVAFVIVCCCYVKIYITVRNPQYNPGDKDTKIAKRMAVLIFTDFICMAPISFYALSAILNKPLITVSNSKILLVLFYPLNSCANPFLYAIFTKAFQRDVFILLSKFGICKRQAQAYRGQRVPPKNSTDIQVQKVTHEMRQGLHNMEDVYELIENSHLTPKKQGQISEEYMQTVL
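Inhibition of cAMP made by TSHR-expressing cells under TSH stimulation (4nM final, EC80; 2 h, 37 deg C) is quantified with a one-step lysis HTRF kit, anti-cAMP cryptate versus cAMP-d2.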
VP16 counter – inhibits Gal4-VP16 luciferase reporter, ROR gamma counter-screen | Drosophila S2 Gal4-VP16 UAS-luciferase, luminescence, 20 h | Potency, µM (titrated, usually from 53.6 µM), for inactives: top-dose activity, negative = inhibition, actives largely listed as inhibitors | 310,000 compounds, 3.5% hits;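 further: Gal4-VP16 expression switched on by copper sulfate through the metallothionein promoter; potency means the concentration at half of the fitted maximal effect; nearly all actives have a fitted effect of over 50% in size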
ELG1 DNA repair – blocks ELG1-dependent DNA repair in HEK293T cells | HEK293T ELG1-luciferase reporter, luminescence, 16 h; DNA damage induced by 5-fluorouridine | Potency, µM (highest dose often 46.1 µM), without a hit: top-dose activity change, negative = inhibition, usual class: inhibitors | 330,000 compounds, 2.3% hits; further: potency means the concentration at half of the fitted maximal effect; nearly all actives have a fitted effect of over 55% in size
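DMSO vehicle served as the neutral condition. Each well held 2,000 cells given 5-fluorouridine plus compound; after 16 hr at 37 °C/5% CO2, ONE-Glo was added and luciferase measured 30 min later.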
FBPA coupling cs – counter-screen for Giardia aldolase inhibitors: coupling enzyme system; coupling enzyme system counterscreen, AmpLite Red fluorescence; activity change, negative = inhibition, % at 58.2 µM, hits read low; 290,000 compounds, 0.67% hits; AID 2472; in the data active means activity change below about -30%
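Activity here indicates interference with the coupling reaction, not aldolase inhibition. Compounds at 57.5 uM final met coupling enzymes for 10 min at RT; substrate and AmpLite Red detection followed, with a 525/598 nm fluorescence read after 20 min.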
Numbers without * were called inactive; ? = inconclusive; . = no result given. This is a sample that favours compounds with a hit; in the whole collection about 8% have one here. Unless noted, the call rests on the fitted dose curve; in most records, active means well fitted curve in the direction sought with a large enough effect; inconclusive means small, poorly fitted or top-dose-only effect, or another doubt; inactive means no such curve, though single readings can be large; an effect the other way counts as inactive or inconclusive. On the % scale 0 is the no-effect control and ±100 the full control effect.

SMILES	RORgamma inh	TSHR antag	VP16 counter	ELG1 DNA repair	FBPA coupling cs
Fc1cccc(CCN2CCNC[C@@H]2CC2CCCCC2)c1	.	6	.	-1%	.
CO/N=C/NC(=O)N1OC[C@@H]2COc3ccc4ccccc4c3[C@@H]21	13%	-40	2%	-1%	1
COc1cccc(-c2nn(-c3ccccc3)cc2C(=O)Nc2nccs2)c1	6.3µM*	-24	18µM*	?	-1
Cc1nc2nc(NC(=O)c3ccco3)nn2c(C)c1Cl	?	5	11%	?	.
COc1ccccc1CNc1ccnc(-c2ccccc2C(F)(F)F)n1	-19%	.	3%	.	3
CCN(CC)CCCCC1CCN(CC(=O)N2c3ccccc3C(=O)Nc3cccnc32)CC1	-15%	.	4%	.	7
Cc1ccc(S(=O)(=O)NCC(NCc2ccc(F)cc2)c2ccccc2)cc1 (stereo unspecified)	.	5	.	3%	.
COc1cc(Cl)c(C)cc1NC(=O)c1ccccc1NC(=O)CN1CCOCC1	-14%	-9	-4%	16µM*	4
C=CCN1C(=O)NC(c2ccccc2)(C(F)(F)F)S/C1=C(\C#N)c1nnc(N2CCOCC2)n1-c1ccccc1 (stereo unspecified)	5.6µM*	0	13µM*	-14%	0
CCNc1ncc2nc(CCc3ccccc3)c(=O)n(CCC#N)c2n1	9%	.	2%	.	1
COCC(=O)O	4%	.	8%	.	.
CC(C)C(=O)OCC(=O)[C@@]12OC(C3CCCCC3)O[C@@H]1CC1C3CCC4=CC(=O)C=C[C@]4(C)C3[C@@H](O)C[C@@]12C (stereo partly specified)	?	.	0%	.	.
CCOC(=O)CNC(c1ccccc1)c1cc(Br)ccc1NC(=O)CCN1CCOCC1 (stereo unspecified)	?	-3	8.9µM*	5%	1
Cc1ccc(Cc2cnc(NC(=O)/C(C#N)=C/c3ccc(-c4ccccc4[N+](=O)[O-])o3)s2)cc1	2.2µM*	-11	4.5µM*	-5%	0
COc1ccc2c(c1)CCC/C2=N/OC(=O)c1ccccc1OC	4%	14	2%	6%	0
O=C(CSc1cccc[n+]1[O-])Nc1ccccc1Oc1ccccc1	6.3µM*	1	7.9µM*	-11%	-2
CNC(=S)/N=C/NOCc1ccc(Cl)cc1Cl	-24%	-19	-11%	12µM*	-3
O=C(CCCn1c(=S)[nH]c2cc3c(cc2c1=O)OCO3)N1CCN(c2ccccc2)CC1	-40%	-15	-3%	-3%	-1
Cc1sc(NC(=O)c2ccco2)nc1-c1ccc2c(c1)CC(C)N2C(=O)C1CC1 (stereo unspecified)	?	-37	-4%	15µM*	-7
COc1ccc(C(=O)CC(=O)C(=O)Nc2ccccc2Cl)cc1	6.3µM*	-6	3.2µM*	-14%	0
N[C@@H](COP(=O)(O)O)C(=O)O	-18%	-14	-3%	.	0
COc1ccc(CNC(=S)N/N=C/c2ccc(O)c(OC)c2)cc1	10µM*	-3	16µM*	3%	-3
COc1ccc(CCN(Cc2ccccn2)C(=S)Nc2cccc(C)c2)cc1OC	10µM*	-1	-1%	?	1
COc1ccc(/C=C/C(=O)NC(=S)NNC(=O)c2cnccn2)cc1	-13%	-8	6%	?	3
CN(Cc1ccccc1)C(=S)NC(=O)c1ccc(-c2ccccc2)cc1	0.28µM*	2	0.089µM*	?	-1
SMILES	RORgamma inh	TSHR antag	VP16 counter	ELG1 DNA repair	FBPA coupling cs
Cc1ccc(C)c(NC(=O)c2cc(-c3ccccc3)nn2-c2ccccc2)c1	15%	-16	22µM*	?	3
COc1cccc(C(=O)Nc2ccc(NC(=O)C3CCCCC3)nc2)c1	23%	-103*	6%	?	0
COc1ccccc1N1CCN(Cc2cnc3ccc(Cl)cn23)CC1	0%	0	-4%	0%	2
CN1C(=O)COc2ccc(C(=O)c3oc4ccccc4c3-c3cnc4c(c3)COc3ccccc3-4)cc21	?	1	1%	9.2µM*	0
COc1ccc(/C=C/C(=O)c2ccc(O)cc2O)cc1OC	2µM*	.	?	.	0
COC(=O)C[C@H]1c2ccccc2[C@H]2C(=C[C@@H](C)[C@H]3C(=O)N(O)C(=O)[C@H]32)N1C(=O)OC	.	.	.	.	2
Cc1onc(-c2c(F)cccc2Cl)c1C(=O)Nc1cccc(S(=O)(=O)NC2=NCCC2)c1	.	-4	.	0%	.
Cc1sc2ncnc(NCCc3ccc(S(N)(=O)=O)cc3)c2c1C	8.9µM*	-36	2.5µM*	18µM*	0
COc1ccc(-n2ncc(C(C)NS(=O)(=O)c3cc(F)ccc3C)c2C)cc1 (stereo unspecified)	?	2	-7%	12%	.
O=C(O)/C=C(\CC(=O)O)C(=O)O	-22%	.	2%	.	1
COc1ccc(-n2nc3cc(C)c(N)cc3n2)cc1Cl	-6%	-19	17%	?	-4
CSCCC(NC(=O)C1CCC(C)CC1)C(=O)OCC(=O)c1ccc(Cl)cc1 (stereo unspecified)	7%	-2	4µM*	7%	2
CCOc1ccc(C(=O)Nc2cccc(C(=O)O)c2C)cc1Cl	-39%	15	1.6µM*	?	-14
O=[N+]([O-])c1ccccc1/C=N/Nc1nnc(-c2ccccc2)c(-c2ccccc2)n1	3.2µM*	0	3.2µM*	-13%	1
CCOc1ccccc1NC(=S)N1CCC(c2nc3ccccc3o2)CC1	11µM*	1	?	-15%	3
CCCCn1c(-c2sccc2C)n[nH]c1=S	5µM*	-27	11µM*	6%	-3
O=C(N/N=C/c1c[nH]c2ccc(Br)cc12)c1ccncc1	13µM*	0	?	2%	-1
COC(=O)c1ccc(/C=N/Nc2nc(C)c(C)s2)cc1	-69%	25	?	?	-5
COc1ccccc1C(=O)NCCC(=O)NC(C)c1ccc(-n2ccnc2)cc1 (stereo unspecified)	.	7	.	2%	.
CCCn1c(=S)[nH]c2cc(Cl)ccc21	5µM*	5	18µM*	4%	0
Cc1ccc(NC(=S)NC2CCN(Cc3ccccc3)CC2)cc1C	11µM*	-6	?	?	1
CC(=O)/C(=N\Nc1ccccc1Cl)Sc1nnc(-c2ccccc2)n1-c1ccccc1	10µM*	3	?	-19%	4
Cc1cc([N+](=O)[O-])ccc1-c1ccc(/C=N/NC(=O)c2ccc(Br)o2)o1	7.1µM*	3	7.9µM*	-12%	.
O=C(Nc1nc2ccccc2n1CCN1CCOCC1)c1ccc(COc2ccccc2Br)o1	2µM*	-7	5.6µM*	21µM*	-13
COc1ccc(OC)c(S(=O)(=O)N2CCC(C(=O)NC3CC3)CC2)c1	2%	5	-18%	15%	3
CCCOc1ccc(CNC(=S)N/N=C/c2ccc([N+](=O)[O-])cc2)cc1	1.3µM*	-5	1.6µM*	22%	0
